Screening results from PubChem BioAssay.
Compounds with a hit are over-represented: about 21% of the library has one in this group of screens.
Pf growth 48h = inhibits P. falciparum growth in the first generation, 48 h | P. falciparum luciferase growth in erythrocytes, 48 h | Potency, µM (series often up to 28.7 µM), for inactives: top-dose activity change, negative = inhibition, hits mostly inhibitors | actives 5.9% (n = 310,000) | AID 504832; also: potency is read from the fitted curve at half-maximal effect; % is scaled to controls: 0 for no effect and ±100 for the full control effect
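Firefly luciferase activity from engineered P. falciparum reports growth; inhibitors lower the luminescent signal. Cultures contained 2% hematocrit erythrocytes at 0.1% final parasitemia.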
Shiga inhibitor = Shiga toxin inhibition | Vero cells, Shiga toxin protein synthesis inhibition reporter | inhibition, % at 38.7 µM | actives 9.2% (n = 290,000); in the data active = inhibition mostly above about 28%, no sharp cut-off; inactive = mostly below about 43%; also: 0% is about no effect
HCV inhibitor = inhibitors of hepatitis C virus infection; Huh7.5.1 HCVcc-Cre infection, luciferase reporter, 44 h; Potency, µM (top dose mostly 41.8 µM), inactives show top-dose activity change, negative = inhibition, most hits filed as inhibitors; actives 3.4% (n = 340,000); also: potency is read from the fitted curve at half-maximal effect; % is scaled to controls: 0 for no effect and ±100 for the full control effect
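Luciferase read-out (15 sec integration) after a 15 min room-temperature substrate step quantifies HCVcc-Cre infection. Cells, 1,000 per well, had compound added 4 h post-plating, then virus at ~0.5 moi, and were cultured 44 h.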
AMA1-RON2 inh = AMA1-RON2 (P. falciparum) interaction inhibition; AlphaScreen AMA1-biotinylated RON2 peptide binding; Potency, µM (highest dose often 58.2 µM), for the others: at the highest dose activity change, negative = inhibition, actives largely listed as inhibitors; actives 0.2% (n = 360,000);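 also: potency is read from the fitted curve at half-maximal effect; 0% = vehicle wells and -100% = peptide control; nearly all actives have a fitted effect of over 45% in size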
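AMA1 (3D7) with his tag at 25 nM final met compounds first, then biotinylated RON2 peptide at 25 nM; detection used donor plus acceptor beads, 10 µg/mL apiece, read by AlphaScreen after 30 min at room temperature.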
Pf growth 96h = P. falciparum growth inhibition at 96 hour, primary screen for plastid delayed-death inhibitors; Potency, µM (top dose mostly 28.7 µM), for the others: top-dose activity change, negative = inhibition, most hits filed as inhibitors; actives 6.9% (n = 320,000); P. falciparum luciferase reporter growth, 96 h; AID 504834; also: potency is read from the fitted curve at half-maximal effect; % is scaled to controls: 0 for no effect and ±100 for the full control effect
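Cell-based qHTS: luciferase-tagged P. falciparum in erythrocytes (2% hematocrit, 0.05% parasitemia final) incubated with compounds for 96 hours, 37 C, 5% CO2; luciferase detection reagent then added and luminescence measured.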
CHX counter = counter-screen for Shiga toxin inhibitors: cycloheximide protein synthesis inhibition. cell reporter, cycloheximide protein synthesis inhibition counterscreen. max response, %. actives 12% (n = 300,000). AID 2314; in the data active = max response mostly above about 13%, no sharp cut-off; inactive = mostly below about 14%; also: read at 38.3 µM for the half of the compounds with a filed dose; 0% is about no effect
* hit, by the source's call; [ ] = another dose, or the depositor's remark. Unless noted, calls follow the shape of the dose curve; as a rule, active = well fitted curve in the direction sought with a large enough effect; inconclusive = small, poorly fitted or top-dose-only effect, or another doubt; inactive = no such curve, though single readings can be large; an effect the other way counts as inactive or inconclusive.

O=C(/C=C/c1ccccc1[N+](=O)[O-])c1ccccc1Br was read as Pf growth 48h inconclusive, Shiga inhibitor 47.1*, HCV inhibitor inconclusive, AMA1-RON2 inh inconclusive, Pf growth 96h 12.6% and CHX counter 14.1*.
CC(C)(C)c1ccc(C(O)c2ncc(-c3ccc(F)cc3)[nH]2)cc1 (stereo not drawn) was read as AMA1-RON2 inh 0.0%.
`CCc1nc2oc3cc(OC)ccc3c(=O)c2c(=O)n1Cc1ccco1` gave Pf growth 48h 11.7µM*, Shiga inhibitor -8.2, HCV inhibitor -12.8%, AMA1-RON2 inh inconclusive, Pf growth 96h inconclusive and CHX counter 7.5.
Screening Cc1ccc(S(=O)(=O)N2CC3(O)CN(C(=O)OC(C)C)N(C(=O)OC(C)C)CC3(OC(=O)NC3CCCC3)C2)cc1 (stereo not drawn) returned AMA1-RON2 inh -16.4%.
For CC1(C(=O)NCc2cccc3ccccc23)CCN1Cc1ccccc1OC(F)F (stereo not drawn) the results were AMA1-RON2 inh -5.5%.
Screening Brc1ccc2nc(-c3cccs3)c(NCC3CCCO3)n2c1 (stereo not drawn) returned Pf growth 48h -8.6%, Shiga inhibitor 55.9*, HCV inhibitor -23.8%, AMA1-RON2 inh -10.7%, Pf growth 96h 42.0% and CHX counter 31.7*.
CCc1c(C)nc2c(C#N)c(C)[nH]n2c1=O was read as Pf growth 48h 27.6%, Shiga inhibitor -3.8, HCV inhibitor 14.7%, AMA1-RON2 inh -10.5%, Pf growth 96h 5.22µM* and CHX counter -1.6.
CC(C)(C)C(c1nc2ccccc2[nH]1)n1c(-c2ccsc2)nc2ccccc21 (stereo not drawn) was read as AMA1-RON2 inh 9.5%.
For Cc1c(C(=O)Nc2ccc3c(c2)OCCO3)sc2ncnc(N3CCCCC3C)c12 (stereo not drawn) the results were Pf growth 48h inconclusive, Shiga inhibitor 25.8, HCV inhibitor 11.2µM*, AMA1-RON2 inh -4.9%, Pf growth 96h 0.0% and CHX counter 10.8.
`CCN(CC)CCN(C)C(=O)CCc1nnc(-c2ccc(C)s2)o1` gave Pf growth 48h 50.2%, Shiga inhibitor 34.4*, HCV inhibitor -4.2%, AMA1-RON2 inh 1.3%, Pf growth 96h inconclusive and CHX counter 21.8*.
Screening CC(NC(=O)C12CC3CC(CC(C3)C1)C2)c1ccc2c(c1)OCCO2 (stereo not drawn) returned Shiga inhibitor 22.9, HCV inhibitor 1.5%, AMA1-RON2 inh 0.7%, Pf growth 96h inconclusive and CHX counter -4.3.
Screening Cc1ccc(S(=O)(=O)N2CCC(C(=O)OC(C)C(=O)NC3CCCCC3C)CC2)cc1C (stereo not drawn) returned Pf growth 48h inconclusive, HCV inhibitor 1.6%, AMA1-RON2 inh -5.4% and Pf growth 96h inconclusive.
For CC1=C(C(=O)Nc2ccccn2)C(c2ccc(Cl)cc2)NC(=S)N1 (stereo not drawn) the results were Pf growth 48h 122.3%, Shiga inhibitor 71.6*, HCV inhibitor 2.4%, AMA1-RON2 inh 1.6%, Pf growth 96h -12.8% and CHX counter 46.0*.
`COc1ccc(CN(C)c2ncnc3sccc23)c(OC)c1OC` gave Pf growth 48h 13.1µM*, Shiga inhibitor -2.9, HCV inhibitor 11.2µM*, AMA1-RON2 inh 1.8%, Pf growth 96h inconclusive and CHX counter -1.9.
Screening COc1cc(C(=O)Nc2ccc(S(=O)(=O)Nc3ncccn3)cc2)c([N+](=O)[O-])cc1OC returned Pf growth 48h 5.0%, Shiga inhibitor 31.0, HCV inhibitor -6.8%, AMA1-RON2 inh 4.6%, Pf growth 96h 24.4% and CHX counter 13.1.
Screening Brc1ccc(-c2cn3nc4c(nc3n2)CCCC4)cc1 returned Pf growth 48h 252.0%, Shiga inhibitor 121.5*, HCV inhibitor -15.1%, AMA1-RON2 inh 29.6% and CHX counter 45.8*.
For CCCCn1c(=O)[nH]c(=O)c2c(C(=O)OCC)cc(-c3cccs3)nc21 the results were Pf growth 48h 0.0%, Shiga inhibitor -4.5, HCV inhibitor 10µM*, AMA1-RON2 inh -2.7%, Pf growth 96h -19.9% and CHX counter -3.4.
